Reference: PubChem BioAssay (Tox21)
Inconclusive results are not listed. The source made the active and inactive calls. Calls come from the whole dose curve.

Biological target: Acetylcholinesterase (Homo sapiens) (UniProt P22303)
Experiment: Acetylcholinesterase (AChE) small molecule antagonists: fluorescence cell-based qHTS assay (AID 1347398); note: nearly all actives have a fitted effect of over 50% in size
Settings: SH-SY5Y cells; Potency: AChE activity; outcome: AChE activity; series mostly up to 115 µM; activity change, negative = inhibition: at the top concentration
Method in brief: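 Homogeneous quantitative HTS format. SH-SY5Y cells seeded at 2,000 per well settle overnight at 37 C. Compound pretreatment runs 30 min (37 C, 5% CO2); substrate/probe mix then reacts 40 min at RT before reading 490/520 nm.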
% is set by controls: 0 for no effect and ±100 for the full control effect.

Chain of Acetylcholinesterase (Homo sapiens) (P22303 whole entry, looked up): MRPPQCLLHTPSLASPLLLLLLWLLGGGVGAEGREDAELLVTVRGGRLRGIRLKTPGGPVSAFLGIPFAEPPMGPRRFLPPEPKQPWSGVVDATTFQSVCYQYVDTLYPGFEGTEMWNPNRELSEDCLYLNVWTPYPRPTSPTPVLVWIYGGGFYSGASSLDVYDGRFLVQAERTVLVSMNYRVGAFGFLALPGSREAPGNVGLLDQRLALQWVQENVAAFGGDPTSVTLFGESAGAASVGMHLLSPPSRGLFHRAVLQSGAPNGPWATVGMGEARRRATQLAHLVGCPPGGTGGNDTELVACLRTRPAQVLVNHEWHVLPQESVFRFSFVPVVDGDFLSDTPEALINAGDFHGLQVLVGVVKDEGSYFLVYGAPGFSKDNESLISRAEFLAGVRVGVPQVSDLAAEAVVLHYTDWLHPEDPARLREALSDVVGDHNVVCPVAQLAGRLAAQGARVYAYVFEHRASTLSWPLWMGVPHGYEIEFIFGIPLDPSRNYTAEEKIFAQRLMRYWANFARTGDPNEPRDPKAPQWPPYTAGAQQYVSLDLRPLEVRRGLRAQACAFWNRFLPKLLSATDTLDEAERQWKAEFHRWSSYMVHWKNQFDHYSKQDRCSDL

| Structure (SMILES) | activity change, negative = inhibition |
| --- | --- |
| CCCCCCCCCCCCCCCCCC(=O)OCCCCCCCCCCCCCC(C)C | -1.87% (inactive) |
| COc1ccc(OC)c(Cl)c1 | -1.1% (inactive) |
| CCCCCCOC(=O)CCCCC(=O)OCCCCCC | -0.755% (inactive) |
| CCCCCCc1ccc(N)cc1 | 10.5% (inactive) |
| CC(C)[C@H]1CC[C@H](C)C[C@@H]1O | -4.8% (inactive) |
| FC(F)(F)C(Cl)(Cl)Cl | -4.07% (inactive) |
| [O-][n+]1ccc(Cl)cc1 | 4.93% (inactive) |
| Cc1cc(C)cc([N+](=O)[O-])c1 | 4.93% (inactive) |
| O=CC1CC1 | 3.66% (inactive) |
| O=C(O)CCCCCCCCCCCBr | 1.27% (inactive) |
| CCC(CC)C(C)CCOC(C)=O (stereo not drawn) | 3.42% (inactive) |
| O=C(OCc1ccccc1)C(=O)OCc1ccccc1 | 0.258% (inactive) |
| Cc1c(NC(C)C)c(=O)n(-c2ccccc2)n1C | 3.95% [at 53.7 µM] (inactive) |
| CCCCCCC1(C)CCC(=O)O1 (stereo not drawn) | -0.0083% (inactive) |
| C#CCOC(=O)[C@@H](C)Oc1ccc(Oc2ncc(Cl)cc2F)cc1 | -10.5% (inactive) |
| COc1ccc(CCC(=O)c2c(O)cc(O[C@@H]3O[C@H](CO)[C@@H](O)[C@H](O)[C@H]3O[C@@H]3O[C@@H](C)[C@H](O)[C@@H](O)[C@H]3O)cc2O)cc1O | -1.02% (inactive) |
| CC(=O)c1c(C)cc(C(C)(C)C)cc1C | -1.28% (inactive) |
| CCC1Nc2cc(Cl)c(S(N)(=O)=O)cc2S(=O)(=O)N1 (stereo not drawn) | -27.3% [at 53.7 µM] (inactive) |
| CCOC(=O)[C@@H](C)Oc1ccc(Oc2nc3ccc(Cl)cc3o2)cc1 | 6.61% (inactive) |
| Cc1cccc(CN2CCN(C(c3ccccc3)c3ccc(Cl)cc3)CC2)c1 (stereo not drawn) | -9.38% [at 53.7 µM] (inactive) |
| COc1ccc2sc(C(=O)Nc3nnn[nH]3)c(OC(C)C)c2c1 | 4.02% (inactive) |
| Nc1cccc(S(=O)(=O)O)c1 | 0.635% (inactive) |
| CO[Si](CCC1CCC2OC2C1)(OC)OC (stereo not drawn) | 0.639% (inactive) |
